These results are taken from paper PMC5540273 (PLoS ONE, 2017).

Common to all, as to settings: concentration: 1 μM, replicates: in singlicate; n = 1
Experiment [1] has as its system T1, VEGFR2.
T1 construct: gene KDR

In experiment [2] the test system is T2, VPS34.
T2 construct: gene PIK3C3

Experiment [3] has as its system VRK2.
Experiment [4] deals with WEE1.
Experiment [5] concerns WEE2.
Experiment [6] has as its system WNK1.
The test system of experiment [7] is WNK2.
The test system of experiment [8] is WNK3.
The subject of experiment [9] is WNK4.
Experiment [10] concerns T3, YANK1.
T3 construct: gene STK32A

The test system of experiment [11] is T4, YANK2.
T4 construct: gene STK32B

Experiment [12] has as its system T5, YANK3.
T5 construct: gene STK32C

Experiment [13] concerns T6, YES.
T6 construct: gene YES1

Experiment [14] relates to T7, YSK1.
T7 construct: gene STK25

The subject of experiment [15] is T8, YSK4.
T8 construct: gene MAP3K19

In experiment [16] the test system is ZAK.
The test system of experiment [17] is ZAP70.
The subject of experiment [18] is T9, p38-beta.
T9 construct: gene MAPK11

The test system of experiment [19] is p38-delta.
The subject of experiment [20] is T10, p38-alpha.
T10 construct: gene MAPK14

The structures appear in SMILES notation.
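Also: KINOMEscan kinase panel screen.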

Turning to `CNC(=O)c1ccc(C)c(-n2c(C)cc(OCc3ccc(F)cc3F)c(Br)c2=O)c1`, the “%Inh” value in [1], in experiment [2], in experiment [3], in experiment [4], in [5] and in experiment [6] was 0% each time. For the same molecule, the “%Inh” value in experiment [7] is listed as 0%; in [8], 0%; in [9], 0%; in experiment [10] it was 4%; in experiment [11], 0%; in [12], 0%. Also, the “%Inh” value in experiment [13] is given as 0%; in experiment [14], 0%; in experiment [15], 0%; in experiment [16] it was 0%; in experiment [17], 0%; in experiment [18], 94.5%. Moreover, in [19], the “%Inh” value was 0%.

`Cc1ccccc1Cn1ccn2c(=O)cc(N3CCOCC3)nc12` [GSK2269905]: the “%Inh” value in [1] was determined as 0%; in [2], 88%; in experiment [3] it was 0%; in [4] it was 0%; in experiment [5], 0%; in experiment [6], 10%. Besides, the “%Inh” value was found to be 0% in experiment [7]; 8% in experiment [8]; 0% in experiment [9]; 8% in [10]; 0% in [11]; 7% in experiment [12]. Also, the “%Inh” value in [13] is listed as 19%; in experiment [14], 16%; in experiment [15], 28%; in [16], 0%; in experiment [17], 0%; in experiment [20], 0%. Further, the “%Inh” value in experiment [18] was 0%; in [19] it was 7%.

As to `COc1ccc(CSc2nnc(-c3ccc4ncsc4c3)o2)cc1C(F)(F)F`, the “%Inh” value in experiment [1], in experiment [2], in experiment [3], in experiment [4], in experiment [5] and in experiment [6] was 0% throughout. Further, the “%Inh” value stood at 8% in experiment [7]; 0% in [8]; 0% in experiment [9]; 0% in [10]; 11% in experiment [11]; 0% in experiment [12]. The “%Inh” value is reported as 0% in [13]; 11% in experiment [14]; 70% in experiment [15]; 0% in experiment [16]; 11% in experiment [17]; 0% in [20]. Further, the figures for the “%Inh” value in experiment [18] and in [19] were 10% and 0%, respectively.

Consider `CC(=O)c1c(C)c2cnc(Nc3ccn(C)n3)nc2n(C2CCCC2)c1=O`, for which the “%Inh” value is given as 0% in [1]; 3% in [2]; 28% in [3]; 0% in experiment [4]; 0% in experiment [5]; 0% in experiment [6]. Also, the “%Inh” value in experiment [7] is 0%; in experiment [8] it was 0%; in [9], 0%; in [10] it was 0%; in [11], 0%; in experiment [12] it was 2%. The “%Inh” value in experiment [13] came to 1%; in experiment [14], 0%; in [15], 18%; in experiment [16], 0%; in experiment [17], 0%; in experiment [20] it was 0%. In addition, the entries for the “%Inh” value in experiment [18] and in experiment [19] were 0% and 15%, respectively.

Turning to `Cc1ccc(-c2nc(Nc3ccncc3)c3ccccc3n2)s1` [GSK189015], the “%Inh” value was determined as 0% in experiment [1]; 0% in experiment [2]; 0% in [3]; 8% in experiment [4]; 4% in experiment [5]; 0% in experiment [6]. Besides, the “%Inh” value worked out at 3% in experiment [7]; 0% in experiment [8]; 0% in [9]; 15% in experiment [10]; 12% in experiment [11]; 28% in [12]. Further, the “%Inh” value in experiment [13] was 5%; in [14], 0%; in experiment [15], 0%; in experiment [16] it was 0%; in experiment [17], 0%; in [20], 0%. For the same molecule, the “%Inh” value was determined as 0% in [18] and 49% in experiment [19].

As to `CS(=O)(=O)CCNCc1nc(-c2ccc3ncnc(Nc4ccc5c(cnn5Cc5ccccc5)c4)c3c2)cs1.Cl.Cl` [GW569716], the “%Inh” value in experiment [1] worked out at 0%; in experiment [2], 0%; in experiment [3] it was 16%; in experiment [4], 0%; in experiment [5], 5%; in experiment [6] it was 5%. In addition, the “%Inh” value in experiment [7] was found to be 3%; in experiment [8] it was 0%; in experiment [9], 62%; in experiment [10], 3%; in [11], 0%; in [12], 0%. Besides, the “%Inh” value in [13] was 21%; in experiment [14], 0%; in experiment [15], 36%; in [16], 0%; in [17] it was 0%; in [20], 4%. Further, the entries for the “%Inh” value in [18] and in experiment [19] were 0% and 18%, respectively.

Consider `COc1ccc(Nc2nccc(N3CCC(NC(=O)C(C)c4ccc(Cl)cc4)CC3)n2)cc1` (centres unmarked) [GSK1379812], for which the “%Inh” value in experiment [1] is listed as 1%; in experiment [2], 0%; in experiment [3], 0%; in experiment [4], 31%; in experiment [5], 0%; in experiment [6], 0%. Besides, the “%Inh” value in experiment [7] was 0%; in experiment [8], 47%; in experiment [9] it was 19%; in experiment [10], 10%; in experiment [11], 2%; in experiment [12], 1%. The “%Inh” value in [13] stood at 0%; in [14], 0%; in experiment [15], 0%; in [16] it was 0%; in experiment [17], 0%; in [20] it was 1%. For the same molecule, the figures for the “%Inh” value in experiment [18] and in experiment [19] were 0% and 27%, respectively.

Consider `Cn1cncc1C(=O)NC1CCN(c2ccnc(Nc3ccc(F)cc3)n2)C1` (centres unmarked) [GSK1379717], for which the “%Inh” value is 17% in [1]; 0% in experiment [2]; 0% in experiment [3]; 7% in experiment [4]; 0% in experiment [5]; 12% in experiment [6]. Besides, the “%Inh” value in experiment [7] came out at 0%; in experiment [8], 22%; in experiment [9], 0%; in experiment [10] it was 3%; in experiment [11], 4%; in experiment [12], 0%. Further, the “%Inh” value in experiment [13] was found to be 12%; in [14], 0%; in experiment [15] it was 38%; in experiment [16], 100%; in experiment [17] it was 43%; in [20], 0%. Also, the results for the “%Inh” value in [18] and in experiment [19] were 0% and 5%, respectively.

For the molecule `COc1nccc(-c2c(-c3ccc(F)cc3)ncn2CCCN2CCOCC2)n1` [SB-282852], the “%Inh” value in experiment [1] stood at 1%; in experiment [2], 21%; in experiment [3] it was 77%; in experiment [4], 0%; in [5] it was 52%; in [6], 11%. The “%Inh” value in experiment [7] is recorded as 14%; in experiment [8], 0%; in experiment [9], 0%; in experiment [10], 0%; in [11], 0%; in experiment [12] it was 0%. Further, the “%Inh” value was determined as 0% in experiment [13]; 0% in experiment [14]; 0% in experiment [15]; 11% in experiment [16]; 31% in [17]; 81% in [20]. Also, the results for the “%Inh” value in [18] and in [19] were 62% and 0%, respectively.

Regarding `COc1ccc(CSc2nnc(-c3ccc4c(c3)CCO4)o2)cc1`, the “%Inh” value turned out to be 0% in experiment [1]; 15% in [2]; 0% in [3]; 0% in experiment [4]; 14% in experiment [5]; 0% in experiment [6]. Also, the “%Inh” value in [7], in experiment [8], in experiment [9], in [10], in experiment [11] and in experiment [12] was 0% each time. Also, the “%Inh” value in experiment [13], in experiment [14], in experiment [15], in [16], in experiment [17] and in [20] was 0% throughout. The “%Inh” value in [18] is recorded as 0%; in experiment [19], 23%.

For `FC(F)(F)c1ccccc1-c1cc(-c2c[nH]nc2-c2ccccn2)ccn1` [GW679396], the “%Inh” value was found to be 1% in experiment [1]; 0% in [2]; 0% in experiment [3]; 4% in experiment [4]; 5% in experiment [5]; 0% in experiment [6]. The “%Inh” value is 0% in [7]; 13% in experiment [8]; 11% in experiment [9]; 3% in experiment [10]; 18% in experiment [11]; 13% in experiment [12]. In addition, the “%Inh” value in [13] is on record as 0%; in [14], 0%; in [15], 0%; in [16], 0%; in [17], 0%; in experiment [20], 95.4%. The “%Inh” value in experiment [18] is 18%; in [19], 17%.

`Cl.Cl.Cl.N#Cc1ccc(CCNc2nccc(-c3cccc(CN4CCNCC4)c3)n2)cc1` [GSK2137462]: the “%Inh” value in [1] was found to be 0%; in experiment [2], 7%; in experiment [3], 0%; in experiment [4], 90.8%; in experiment [5], 0%; in experiment [6], 0%. The “%Inh” value in [7] was 0%; in [8], 0%; in [9], 95.5%; in experiment [10], 12%; in experiment [11], 0%; in experiment [12], 3%. Further, the “%Inh” value was 6% in experiment [13]; 0% in experiment [14]; 10% in [15]; 10% in [16]; 0% in [17]; 0% in experiment [20]. Moreover, the entries for the “%Inh” value in experiment [18] and in experiment [19] were 0% and 49%, respectively.
